The entries come from a sample that favours hits as a whole.
PKM2 inhibitor = qHTS Assay for Inhibitors of Human Muscle isoform 2 Pyruvate Kinase | purified PKM2, ATP generation, Kinase-Glo luminescence | Potency, µM (top dose mostly 57.5 µM), inactives show top-dose activity change, negative = inhibition, usual class: inhibitors | Pyruvate kinase PKM (Homo sapiens), P14618 | hit rate 0.058% among 260,000 | AID 1634, 2009; note: potency is the fitted concentration of half-maximal effect; nearly all actives have a fitted effect of over 60% in size
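Enzyme run at intermediate activity with final 0.1 mM ADP, 0.5 mM PEP (50 mM imidazole pH7.2, 50 mM KCl, 7 mM MgCl2), incubated 1 h at r.t. ATP formed read by Kinase-Glo luminescence, normalized to no-enzyme (full inhibition) and uninhibited wells.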
PKM2 inh dose = Confirmation Concentration-Response Assay for Inhibitors of Human Muscle isoform 2 Pyruvate Kinase | shares compounds with PKM2 inhibitor | AID 2263, 2010 | purified hPK-M2, Kinase-Glo ATP luminescence, 1 h | Potency, µM (series often up to 57.5 µM), inactives show top-dose activity change, negative = inhibition, most hits filed as inhibitors | hit rate 50% among 55
PKM2 FLuc cs = Secondary assay for Inhibitors of Human Pyruvate Kinase M2 isoform: FLuc Counterscreen; AID 2265, 2010; Potency, µM (titrated, usually from 57.5 µM), without a hit: at the highest dose activity, negative = inhibition, hits mostly inhibitors; Kinase-Glo firefly luciferase, luminescence, 8 min; hit rate 30% among 55; shares compounds with PKM2 inhibitor
PKM2 LDH couple = Secondary assay for Inhibitors of Human Pyruvate Kinase M2 isoform; shares compounds with PKM2 inhibitor; purified hPK-M2, LDH-coupled NADH fluorescence kinetic; Potency, µM (doses to about 57.5 µM), without a hit: at the top dose activity change, negative = inhibition, usual class: inhibitors; 55 tested, under 10 active; AID 2267, 2010
An asterisk follows results filed as active; ? = inconclusive; . = not tested or not shown. Calls come from the whole dose curve; as a rule, active = well fitted curve in the direction sought with a large enough effect; inconclusive = small, poorly fitted or top-dose-only effect, or another doubt; inactive = no such curve, though single readings can be large; an effect the other way counts as inactive or inconclusive.

SMILES	PKM2 inhibitor	others
O=C1CCC(=O)N1c1cccc(-c2nc3ccccc3o2)c1	27%
C/C(=N\NC(=O)C1CCCN(S(=O)(=O)c2ccccc2)C1)c1ccccn1 (configuration not stated)	2%
COc1ccc(S(=O)(=O)N2CCN=C2SCc2cccnc2)cc1	56%
N/C(=N\OC(=O)c1ccccc1)c1ccccn1	4µM*	PKM2 inh dose=9.2µM*;PKM2 FLuc cs=4.1µM*;PKM2 LDH couple=-9%
O=C(c1ccc(Cl)cc1)C1CCCN(C(=O)/C=C/c2ccccn2)C1 (configuration not stated)	88%
CCC(=O)OCCNc1cc(Sc2nc3ccccc3[nH]2)c2nonc2c1[N+](=O)[O-]	52%
O=C(CNS(=O)(=O)c1cccs1)N1CCN(c2ccccn2)CC1	65%
COc1cccc(NC(=O)CN(C2=NC3CS(=O)(=O)CC3S2)c2cccc(C)c2)c1 (configuration not stated)	32%
Cc1ccc(/C=N/NC(=O)CSc2nc3ccccc3n2Cc2ccc(Cl)cc2)o1	31%
Cc1ccc(Nc2c(-c3ccc(C)o3)nc3cccc(C)n23)cc1	.	PKM2 inh dose=14%;PKM2 FLuc cs=0%;PKM2 LDH couple=6.5µM*
Cc1nc2cc(NS(=O)(=O)c3cccc4cccnc34)ccc2s1	31%
COc1ccc(C(=O)N=c2nc3ccccn3s2)cc1	7.9µM*	PKM2 inh dose=13µM*;PKM2 FLuc cs=5.2µM*;PKM2 LDH couple=-5%
COc1cc([N+](=O)[O-])ccc1NC(=O)COC(=O)c1ccc(NC(N)=O)cc1	37%
CCCc1nc2sc3ccccc3c(=O)c2c(=O)n1Cc1ccco1	120%
CCn1c(=NC(=O)CSC(C)=O)sc2cc(F)ccc21	50%

Assay outcomes deposited in PubChem BioAssay by National Center for Advancing Translational Sciences (NCATS).
